# MOR-DOR ag: OPRM1-OPRD1 heterodimerization agonism; cells, luminescence; 340,000 tested, 0.3% active; activation, % at 9.3 µM; P35372+P41143; in the data active = activation above about 18%;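 also: 0% = vehicle-treated cells and 100% = reference agonist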
# OPRM1-OPRD1 inv: inverse agonists of human mu-delta opioid receptor heterodimerization; P35372+P41143; cell-based MOR-DOR heterodimer luminescence, inverse agonism; inhibition, % at 9.3 µM; 340,000 tested, 0.21% active; AID 504357; in the data active = inhibition above about 22%, passing the limit was not always enough;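 also: 0% = cells with DMSO and 100% = wells without cells with DMSO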
# HTR5A inv ag: counter-screen for OPRM1-OPRD1 inverse agonists: human HTR5A inverse agonism. P47898. HTR5A cell line, luminescence. inhibition, % at 9.3 µM. 340,000 tested, 0.083% active. AID 504634; in the data active = inhibition mostly above about 23%, no sharp cut-off; inactive = mostly below about 18%;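 also: 0% = cells with DMSO and 100% = no-cell wells with DMSO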
# Target sequence (P47898 whole entry, looked up): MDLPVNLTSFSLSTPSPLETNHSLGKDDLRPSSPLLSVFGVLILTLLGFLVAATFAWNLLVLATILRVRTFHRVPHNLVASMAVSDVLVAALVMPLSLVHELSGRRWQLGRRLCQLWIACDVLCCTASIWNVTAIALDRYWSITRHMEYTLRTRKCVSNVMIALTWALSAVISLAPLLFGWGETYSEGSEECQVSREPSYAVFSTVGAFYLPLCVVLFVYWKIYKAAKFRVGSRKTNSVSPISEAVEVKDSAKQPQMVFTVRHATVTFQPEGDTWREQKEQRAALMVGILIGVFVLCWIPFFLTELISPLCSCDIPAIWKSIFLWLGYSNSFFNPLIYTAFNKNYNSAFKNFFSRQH
# HTR5A ag ctr: counter-screen for OPRM1-OPRD1 agonists: human HTR5A agonism | HTR5A agonist assay, luminescence, cell-based | AID 504692 | P47898 | activation, % at 9.3 µM | 340,000 tested, 0.61% active; in the data active = activation mostly above about 9.5%, no sharp cut-off; inactive = mostly below about 7.6%;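 also: 0% = cells with vehicle only and 100% = reference agonist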
# * marks the source's active call; other numbers are inactive results. The list is not random: actives were taken first. Their share in the collection is about 1.1%.
SMILES,MOR-DOR ag,OPRM1-OPRD1 inv,HTR5A inv ag,HTR5A ag ctr
CCn1cc(Cl)c(C(=O)Nc2nccs2)n1,-4.2,21.6,-4.1,0.6
CCn1nc(C)c(CN2CCC(C(=O)Nc3cccc(-c4cccc(F)c4)c3)CC2)c1C,0.6,-2.8,-32.6,8.7*
Cc1sc(-c2ccncc2)nc1OC(=O)c1ccc(F)cc1F,1.2,-6.9,-25.6,9.8*
CCOC(=O)C1CCCN(C(=O)Cn2nc(C)c3c(C)n(-c4ccccc4)nc3c2=O)C1 (centres undefined),-0.5,2.4,-20.5,9.9
Cc1ccc(S(=O)(=O)N2CCCCC2)cc1NC(=O)COC(=O)c1cccn1C,-3.4,14.6,0.4,-0.1
COc1cc2c(cc1OC)C(c1ccc(OC)c(OC)c1OC)CC(=O)N2 (centres undefined),-2.1,9.7,-37.0,10.0*
CS(=O)(=O)c1ncc(Cl)c(C(=O)Nc2ccc3ccccc3c2)n1,-7.9,57.0*,18.4,-5.2
Cc1ccc(-c2nnc(-c3ccccc3Br)o2)cc1,4.0,-19.3,1.8,-0.5
CC(=O)Nc1sc(N/N=C/c2ccccc2)nc1-c1ccc(C)cc1,0.5,-2.6,3.9,12.7*
CCOc1ccc(-n2nnnc2SCC(=O)c2ccccc2)cc1,1.0,-5.9,9.2,13.4*
CC(Oc1ccc2ccccc2c1)C(=O)NNC(=O)Nc1ccccc1 (centres undefined),-0.1,0.8,0.4,3.4
CCOc1ccc(NC(=O)C2CCN(S(=O)(=O)c3ccc4c(c3)NC(=O)C(C)S4)CC2)cc1 (centres undefined),-0.4,2.4,-9.9,10.4*
O=Cc1s/c(=N\S(=O)(=O)c2ccccc2)n(CCCCl)c1Cl,-7.4,33.8*,9.2,-3.6
C=CCN([C@H](C(=O)OC)C(C)C)S(=O)(=O)CCNCc1ccccc1,1.4,-8.0,0.3,-1.5
Cc1onc(C(=O)N2CCN(C(c3ccccc3)c3ccccc3)CC2)c1[N+](=O)[O-],16.3,-80.9,-33.4,12.7*
Cn1c(=O)c2c(ncn2Cc2ccc(Cl)cc2)n(C)c1=O,-2.1,12.2,-20.7,8.0*
O=C(Nc1ccc(N2CCN(C(=O)c3ccc(Cl)cc3)CC2)cc1)c1ccc(Br)o1,-1.0,5.5,8.2,-2.9
Nc1cccc(Nc2nc(OC(C(F)(F)F)C(F)(F)F)nc(OC(C(F)(F)F)C(F)(F)F)n2)c1,9.9,-56.1,-10.3,12.2*
CC(=O)C(Cl)C(=O)Nc1ccccc1 (centres undefined),-14.9,74.5*,-1.1,-4.9
Cc1ccc(NS(=O)(=O)c2ccc(-c3coc(C)n3)cc2)c(Br)c1,-0.5,2.6,11.0,0.5
Cc1cc(-n2c(C)cc(C(=O)CSc3ncnc4ccccc34)c2C)no1,6.7,-40.7,-18.8,16.2*
CC(C)CNC(=O)COC(=O)c1c2c(nc3ccccc13)/C(=C\c1cccs1)CC2,20.7*,-103.6,-2.1,0.5
CC1CCN(CCCn2c(=S)[nH]c3c(sc4ccc([N+](=O)[O-])cc43)c2=O)CC1,1.5,-7.7,-27.3,9.7*
COC(=O)NNC(=O)c1ccc(Cl)cc1Cl,0.4,-2.2,-16.4,-0.6
OC1(c2ccc(F)cc2)CN(c2ccccc2)C2=[N+]1CCS2 (centres undefined),-3.0,13.3,-9.0,0.1
SMILES,MOR-DOR ag,OPRM1-OPRD1 inv,HTR5A inv ag,HTR5A ag ctr
CCN(c1ccc(C)cc1C)S(=O)(=O)c1nnc(NC(=O)C(C)(C)C)s1,5.6,-26.5,-38.3,9.9*
CCN(CC)C(=O)[C@H]1C[C@H](CC(=O)NCCCN(C)C)C(=O)N2CCc3c([nH]c4cc(CCC(=O)N(C)C)ccc34)[C@]12C,-2.8,13.5,-17.0,5.0*
CCOc1ccccc1CN1CCNC(=O)C1CC(=O)NCCN1CCOC1=O (centres undefined),-0.9,4.7,-4.8,1.2
COc1ccc(C(=O)c2sc3nc(-c4ccccc4)ccc3c2N)cc1OC,9.7,-57.7,-10.0,17.8*
CCN(CC)S(=O)(=O)c1ccc(N2CC(C(=O)NCCc3c[nH]c4ccccc34)CC2=O)cc1 (centres undefined),-1.5,7.9,11.0,-4.0
CCOc1ccc(N2CC(C(=O)Nc3cccc(C(=O)NC4CC4)c3)CC2=O)cc1 (centres undefined),1.3,-5.2,-11.2,4.4
Cc1cccc(OC(C)C(=O)Nc2ccc(N3CCCCC3)cc2)c1 (centres undefined),3.9,-20.8,-7.1,2.4
O=C(O)c1cc2c(cn1)[nH]c1ccccc12,-4.3,19.6,-9.5,2.7
COc1ccccc1-n1c(=S)sc2c(=O)n(Cc3ccco3)c(SC)nc21,1.3,-7.1,-12.2,10.2*
Cn1c(CNC(=O)c2ccccc2F)nnc1SCCOc1ccccc1,-2.4,11.7,-17.2,-2.3

# Bioassay records deposited in PubChem BioAssay by The Scripps Research Institute Molecular Screening Center.
